IkB sig inh = suppresses IkB signaling in ABC-DLBCL reporter cells. ABC-DLBCL IkBa-CBG/CBR dual luciferase ratio, 4 h; response scale: scaled: untreated 0%, proteasome inhibitor 100%. Potency, µM (highest dose often 57.1 µM), inactives show at the highest dose IkBa stabilization activation. 110,000 compounds, 0.04% hits. AID 445; active = well fitted curve in the direction sought with a large enough effect in the signal ratio, not every such curve was filed as active; inconclusive = small, poorly fitted or top-dose-only effect, or a change in a side signal; the % refers to the signal ratio;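 also: the direction sought is a rising ratio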
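Curves were fitted separately to fusion (green), unfused (red) and ratio luminescence, then classed by r2, magnitude and activity. Cells: OCI-Ly3, 4 h compound plus doxycycline at 37C; 10 uM MG-132 defined full response.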
FLuc inh = inhibitors of firefly luciferase. P08659. purified firefly luciferase, luminescence, 8 min. Potency, µM (series often up to 57.1 µM), inactives show top-dose activity change, negative = inhibition, hits mostly inhibitors. 72,000 compounds, 2.2% hits. AID 411; also: % is scaled to controls: 0 for no effect and ±100 for the full control effect; nearly all actives have a fitted effect of over 40% in size
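Titration-based qHTS; buffer 50 mM imidazole pH 7.2, 50 mM KCl, 7 mM MgCl2, 10 uM ATP, 0.01% Tween 20, 0.05% BSA; luciferase/luciferin detector mix added after compound; 8 min, ambient; luminescence.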
p53ts 32C kill = p53ts cell cytotoxicity, permissive temperature | H1299-p53A138V at 32C, ATP luminescence viability, 24 h | Potency, µM (highest dose often 46.1 µM), for the others: at the top dose activity change, negative = cytotoxicity, actives largely listed as cytotoxic | 130,000 compounds, 0.93% hits | AID 924;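 also: 0% = DMSO and -100% = full killing by reference compound; nearly all actives have a fitted effect of over 55% in size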
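Viability by ATPlite luminescence after 24 h compound treatment (up to 46 uM) at the permissive 32C. Cells are H1299 carrying p53 A138V. Scale runs from DMSO basal to 100 uM tamoxifen as full kill; AC50 from Hill fits.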
Casp1 inh = allosteric or competitive inhibitors of human caspase-1; P29466; Caspase-1 enzyme, Ac-WEHD-AFC fluorogenic rate; Potency, µM (titrated, usually from 57.5 µM), inactives show at the highest dose activity change, negative = inhibition, hits mostly inhibitors; 75,000 compounds, 0.03% hits;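 also: plate controls were vehicle for no effect and no substrate for full effect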
p53ts 39C tox = cytotoxicity in p53ts cells at nonpermissive temperature; AID 902; Potency, µM (highest dose often 46.1 µM), for the others: top-dose activity change, negative = cell killing, usual class: cytotoxic; 130,000 compounds, 1.5% hits; H1299-p53A138V viability at 39C, ATP luminescence, 24 h; also: % is scaled to controls: 0 for no effect and ±100 for the full control effect; nearly all actives have a fitted effect of over 55% in size
Casp7 inh = allosteric or competitive inhibitors of human caspase-7. P55210. Potency, µM (doses to about 57.5 µM), for inactives: at the highest dose activity change, negative = inhibition, usual class: inhibitors. 75,000 compounds, 0.02% hits. AID 889. recombinant caspase-7, Ac-DEVD-AFC fluorescence rate; active = well fitted inhibition curve with a large enough effect in the main read-out, with a control signal flat, not every such curve was filed as active; inconclusive = small, poorly fitted or top-dose-only effect, or a change in a side signal; also: % of control where 0% means no effect
Active calls of the source: *; ? = inconclusive; / = not tested or not shown; [ ] = another dose, or the depositor's remark. Only some compounds are listed: those with a hit (about 2.5% of all), similar ones and a draw of the others. Unless noted, calls follow the shape of the dose curve; as a rule, active = well fitted curve in the direction sought with a large enough effect; inconclusive = small, poorly fitted or top-dose-only effect, or another doubt; inactive = no such curve, though single readings can be large; an effect the other way counts as inactive or inconclusive. Potency is read from the fitted curve at half-maximal effect.

SMILES	IkB sig inh	FLuc inh	p53ts 32C kill	Casp1 inh	p53ts 39C tox	Casp7 inh
CCC(=O)Nc1ccc(NC(=O)c2ccccc2Cl)nc1	?	-12%	-5%	1%	-11%	0%
Cc1ccc(Nc2c(-c3c[nH]c4ccccc34)nc3cc(C)ccn23)cc1	?	/	-19%	/	?	/
COC(=O)c1ccc(C(NC(=O)OCc2ccccc2)/C(F)=C/[C@@H](C)C(=O)NCc2ccc(-c3ccccc3)cc2)cc1 (some centres not stated)	/	/	-2%	1%	-3%	-1%
CSc1ccc(CNc2ncc(-c3ccccc3)n2C)cc1	-1%	/	-12%	/	10%	/
O=C(Nc1cccc(C(F)(F)F)c1)c1cc(-c2ccc3c(c2)OCCO3)on1	-1%	/	?	/	?	/
COc1cccc(-c2nc(-c3ccccn3)no2)c1OC	-1%	?	?	0%	?	-1%
Cc1cc(=O)n2[nH]c(-c3ccccc3)cc2n1	2%	-18%	-21%	-1%	-22%	-1%
Cc1cc(C)n2c(SCCC(C)C)nnc2n1	0%	-3%	-6%	4%	4%	0%
COc1cc(NC(=O)c2cc(-c3ccc(Cl)c(Cl)c3)on2)cc(OC)c1OC	11%	/	-26%	/	20µM*	/
Cc1ccc2nc(-c3ccc(Cl)c(NC(=O)c4cccnc4)c3)oc2c1	-2%	/	?	/	?	/
CCN(CC)c1ccc2c(Cl)c(Br)c(=O)oc2c1	?	-3%	13µM*	/	?	?
COc1ccc(OC)c(NC(=O)CSc2c3c(nc4cc(Cl)ccc24)CCCC3)c1	?	/	5%	/	?	/
CCCCCOc1ccccc1CN1C(=O)C(=O)c2cc(C)ccc21	0%	/	1%	/	13µM*	/
O=C(Nc1cccc(NC(=O)c2nccc3ccccc23)c1)c1ccco1	11%	13µM*	?	-2%	?	0%
COc1cccc(-c2cc(C(=O)Nc3cccc(O)c3)no2)c1	?	3.2µM*	2.5µM*	-2%	3.2µM*	-1%
CCOC(=O)Cn1c(=O)oc2cc(S(=O)(=O)N3CCN(c4cccc(C)c4C)CC3)ccc21	?	/	4%	/	-29%	/
Cc1cccc2c1-c1sc(C(=O)Nc3ccccc3C(N)=O)cc1CO2	?	/	?	/	13µM*	/
O=C(O)C[C@H](Nc1ccccc1)C(=O)O	1%[11.4 µM]	-1%[11.4 µM]	-2%[9.22 µM]	0%[11.5 µM]	-22%[9.22 µM]	2%[11.5 µM]
Cc1cccc(NC(=O)Nc2ccc(F)cc2)n1	7%	/	-25%	/	-27%	/
CC1CCCN(c2ncnc3c2cnn3-c2ccc(F)cc2)C1 (configuration not stated)	6%	/	2µM*	/	2µM*	/
CC12C(=O)OC(=O)C1(C)C1CCC2O1 (configuration not stated)	/	/	145%	2%	59%	0%
COC(=O)c1ccc(C(NC(=O)OCc2ccccc2)/C(F)=C/[C@@H](C)C(=O)NCc2ccc(OC)c(OC)c2)cc1 (some centres not stated)	/	/	?	-1%	13µM*	-3%
CC(C)(C)NC(=O)Nc1ccc2nccnc2c1	-2%	16µM*	?	/	?	?
CCOc1ccc(CNC(=O)Cn2nc(C)c3nn(-c4ccc(Cl)cc4)c(C)c3c2=O)cc1	2%	/	-2%	/	-9%	/
COc1ccc(N2CCN(C(=O)C(C)n3nc(C)c4sc5ccccc5c4c3=O)CC2)cc1 (configuration not stated)	-5%	/	10µM*	/	10µM*	/
SMILES	IkB sig inh	FLuc inh	p53ts 32C kill	Casp1 inh	p53ts 39C tox	Casp7 inh
CCOc1ccc2nc(-c3ccccc3)[nH]c2c1	?	3.2µM*	6.3µM*	0%	5µM*	-2%
C[C@@H](C(=O)O)c1ccc(N2Cc3ccccc3C2=O)cc1	?	5µM*	10µM*	1%[25.7 µM]	5µM*	1%[25.7 µM]
CCOC(=O)c1c(NC(=O)OC)sc(C(=O)N(C)C)c1C	-2%	0%	8%	0%	1%	-2%
CCn1c(=O)[nH]c2cc(Cl)c(Cl)cc21	?	4%	-14%	2%	-26%	-1%
CCc1nnc(NC(=O)CCC(=O)NC2CCCCC2)s1	-5%	4%	5%	-4%	10%	0%
O=C(OCc1nc2ccccc2s1)C1CCN(S(=O)(=O)c2cccs2)CC1	2%	32µM*	0%	-7%	-5%	-5%
O=C(CC(Nc1ccc(Cl)cc1)C(=O)O)c1ccccc1 (configuration not stated)	/	/	25µM*	/	?	/
Cc1cccc(-c2nnn3c2nc(NCc2ccc4c(c2)OCO4)c2ccccc23)c1	?	/	-5%	/	6.3µM*	/
COCCn1c(C)cc(C(=O)CSc2ccc(NC(C)=O)cc2)c1C	1%	-3%	?	2%	13µM*	0%
CCOC(=O)c1[nH]c2ccc(OC)cc2c1NC(=S)N1CCN(c2ccc(F)cc2)CC1	/	/	-20%	/	-7%	/
Fc1ccc(C(c2nnnn2Cc2cccs2)N2CCN(C3CCCCC3)CC2)cc1 (configuration not stated)	0%	-1%	-13%	-2%	-12%	2%
O=C(Nc1ccc2nc3ccccc3nc2c1)c1ccccc1	/	/	?	/	10µM*	/
COc1ccc(NC(=O)c2cc(-c3ccccc3OC)on2)cc1	?	?	9%	2%	-18%	1%
Cc1ccc2nc(-c3ccccn3)oc2c1	1%	7.9µM*	3.2µM*	0%	5µM*	0%
N#C[C@@H]1[C@@H]2C(=O)N(c3ccc4c(c3)OCCO4)C(=O)[C@@H]2C2c3ccccc3C=CN21 (some centres not stated)	?	-10%	-23%	32µM*	-15%	?
COc1ccccc1-c1cc(C(=O)Nc2cccnc2)no1	?	13µM*	?	1%	?	-2%
CCC(Sc1nc2ncccc2o1)C(=O)Nc1ccc(OC)c(OC)c1 (configuration not stated)	?	/	-11%	/	?	/
COC(=O)[C@H](C)NC(=O)/C=C/c1ccc(OC)cc1	/	/	-9%	/	-9%	/
Cc1cc2nc(-c3ccc(SCC(=O)N4CCOCC4)nc3)[nH]c2cc1C	?	2.5µM*	6.3µM*	-2%	7.9µM*	0%
O=C(CSc1nnc2sc3ccccc3n12)c1ccco1	2%	16µM*	-18%	0%	-8%	-2%
CCN(C(=O)c1cc2cc3ccc(C)cc3nc2o1)c1ccc(OC)cc1	?	-1%	13%	-2%	8%	-2%
Cc1ccc2onc(CNC(=O)Nc3ccccc3C#N)c2c1	?	/	5%	/	0%	/
Cc1ccc(NC(=O)Cn2c(=O)c3ccc(Cl)cc3n3nncc23)cc1	3%	/	-7%	/	7%	/
C=CCNc1ncnc2c1cnn2-c1ccc(OC)cc1	/	/	?	-4%	?	-1%

Screening data: PubChem BioAssay, National Center for Advancing Translational Sciences (NCATS)
